In ChEMBL document CHEMBL1157539, “Thousands of chemical starting points for antimalarial lead identification” (Nature, 2010):

test system: Plasmodium falciparum; assay: GSK_TCMDC: Inhibition of Plasmodium falciparum 3D7 in whole red blood cells, using parasite LDH activity as an index of growth. Test compounds present at 2uM; type: functional

First: Br.CC1(C)NC(N)=NC(=N)N1OCCCOc1cc(Cl)ccc1Cl
Second: COc1cc(NC(=O)C(c2ccc(Cl)cc2)C(C)C)cc(OC)c1OC (centres undefined)
The Inhibition of the first is lower: 96% for the first, 100% for the second.

First: O=C(O)C(F)(F)F.O=S(=O)(NCCN1CCCC1)c1cccc(-c2cccc(CNCCc3cccs3)c2)c1
Second: O=C(O)C(F)(F)F.O=C1CCCN1CCCNCc1cccc(-c2ccc(-c3nc4ccccc4[nH]3)s2)c1
The Inhibition of the first is higher: 100% for the first, 97% for the second.

Compared with `COc1ccc(-c2ccc(NC(=O)c3ccc(C#N)cc3)cc2)cc1CN1CCN(C)CC1.O=C(O)C(F)(F)F`, `Cc1cccc(C(=O)Nc2ccnc(N(C)CCCN(C)Cc3cccc(C#N)c3)c2)c1.O=C(O)C(F)(F)F` is lower in Inhibition: 93% for the first, 92% for the second.

`COc1ccc(Br)cc1C1C2C(=O)N(c3ccc(Br)cc3)C(=O)C2C2(C(=O)O)CC(OCc3ccccc3)CN12` (centres undefined) and `CCOc1cc(C(=O)NC2CCN(Cc3ccccc3)CC2)ccc1-c1nc2cc(Cl)ccc2[nH]1` are the same in Inhibition: 100% for the first, 100% for the second.

Compared with `CC(Cc1ccc(COc2ccc(CC(CO)NCCc3cccc(Cl)c3)cc2)cc1)NCCc1cccc(Cl)c1.Cl` (centres undefined), `Cc1cnc(CN(Cc2ccc(-c3ccc(CNCCc4ccc(S(C)(=O)=O)cc4)cn3)cc2)C(=O)c2nn(-c3ccccc3)nc2C)cn1.O=C(O)C(F)(F)F` is lower in Inhibition: 100% for the first, 84% for the second.

Compared with `CC(C)c1cccc(OCC2CCN(c3ccc(C(=O)Nc4ccccc4)cn3)CC2)c1`, `CC(C)c1ccc(CN2CCC(CNC(=O)c3cc(-c4cccc(Cl)c4)cs3)C2)cc1.O=C(O)C(F)(F)F` (centres undefined) is higher in Inhibition: 95% for the first, 99% for the second.

First: CC(=O)Nc1nc(C(=O)Nc2cccc(-c3ccc(-c4nc5ccccc5[nH]4)cc3)c2)cs1
Second: O=C(Nc1ccsc1)Nc1cccc(-c2ccc(-c3nc4cc(C(F)(F)F)ccc4[nH]3)cc2)c1
The Inhibition of the first is higher: 100% for the first, 99% for the second.

Compared with `Cc1nnc2c(NC(=O)NC3CCCC3)cc3cc(-c4ccc(CN5CCCCC5)cc4)ccc3n12`, `CCc1ccc(CN2CCC(NC(=O)c3ccc(-c4ccccc4F)s3)CC2)cc1.O=C(O)C(F)(F)F` is lower in Inhibition: 99% for the first, 80% for the second.

Compared with `COc1ccc2nc(C)cc(N/N=C/c3ccc([N+](=O)[O-])o3)c2c1`, `COc1ccc2nccc([C@@H](O)CN3CCC(NCc4cn5cc(F)ccc5n4)CC3)c2c1.O=C(O)C(=O)O` is lower in Inhibition: 100% for the first, 96% for the second.

First: CCN1CCN(c2ccc(Nc3c4ccccc4nc4ccccc34)cc2)CC1
Second: CCC(NC[C@@H](O)[C@H](Cc1ccccc1)NC(=O)c1cc(C2CCCC2)cc(N2CCCC2=O)c1)c1cccc(Cl)c1.Cl (some centres undefined)
The Inhibition of the first is lower: 99% for the first, 100% for the second.

`CCN(CC)CCN(Cc1ccc(-c2ccc(C(F)(F)F)cc2)cc1)C(=O)Cn1c(CCc2cccc(F)c2F)nc(=O)c2ccc(C(F)(F)F)cc21.O=C(O)C(O)C(O)C(=O)O` and `Cc1cccc2nc(-c3ccc(-c4ccc(CNCCCNS(C)(=O)=O)cc4)s3)[nH]c12.O=C(O)C(F)(F)F` are the same in Inhibition: 99% for the first, 99% for the second.

Going from `CC1CCc2sc(-c3nnc(SC(C)C(=O)N4CCCC4)o3)cc2C1` (centres undefined) to `CCC1(C)CC(CCNCc2ccccc2O)(c2ccccc2OC)CCO1.Cl` (centres undefined), the Inhibition rises from 93% to 94%.
